Experimental data: PubChem BioAssay (NCATS)
Results filed as inconclusive are left out. Active and inactive are the calls of the source. Calls follow the shape of the dose curve; as a rule, active = well fitted cell-killing curve with a large enough effect; inconclusive = small, poorly fitted or top-dose-only effect; inactive = flat fitted curve, though single readings scatter.

assay: Cellular viability qHTS for adrenocortical cancer (ACC) cell line SW-13 (AID 1963989); settings: SW-13 ACC cells viability, CellTiter-Glo, 48 h; activity (max response): hits give low values; also: nearly all actives have a fitted effect of over 65% in size;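 as to activity (max response): cells grown in serum-free medium with ITS supplement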
Summary of the method: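 Compound titrations (up to 46 uM final, in DMSO) were applied to SW-13 cells for 48 h at 37C/5% CO2. Reading used CellTiter-Glo after 20 min at room temperature; fitted curves yielded IC50 and efficacy.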
% is scaled to controls: 0 for no effect and ±100 for the full control effect; potency is read from the fitted curve at half-maximal effect.

SMILES	Potency	activity (max response)
CCN1CCN(Cc2ccc(NC(=O)c3ccc(C)c(/C=C/c4cnc5[nH]ccc5c4OC)c3)cc2C(F)(F)F)CC1	3.16 µM (active)	–
C[C@H]1C[C@@H](n2c(Nc3ccc(OC(F)(F)F)cc3)nc3cc(CCC(=O)O)ccc32)CC(C)(C)C1	–	-13.1% (inactive)
CCN(c1cc(-c2ccc(CN3CCOCC3)cc2)cc(C(=O)NCc2c(C)cc(C)[nH]c2=O)c1C)C1CCOCC1	–	-2.62% (inactive)
CCOC(=O)N[C@@H]1CC[C@@H]2[C@@H](C1)C[C@H]1C(=O)O[C@H](C)[C@H]1[C@H]2/C=C/c1ccc(-c2cccc(F)c2)cn1	–	-18% (inactive)
CCCCCCCCCCCCCC[N+](C)(C)C	4.61 µM (active)	–
Nc1ccc(C(=O)OCC(O)CO)cc1 (stereo not drawn)	–	13.4% (inactive)
C[C@@H](Nc1cc(F)cc(F)c1)c1cc(C(=O)N(C)C)cc2c(=O)cc(N3CCOCC3)oc12	–	-10.8% (inactive)
Nc1c(I)cc(I)c(C(=O)N(CCC(=O)O)c2ccccc2)c1I	–	-3.73% (inactive)
CC(C)(C)NC(=O)c1cncn1C1CCN(c2ccc(-c3nnc(C(F)(F)F)o3)cn2)CC1	–	-14% (inactive)
CN[C@@H]1[C@H](O[C@H]2[C@H](O[C@@H]3[C@@H](O)[C@H](O)[C@@H](N=C(N)N)[C@H](O)[C@H]3N=C(N)N)O[C@@H](C)[C@]2(O)C=O)O[C@@H](CO)[C@H](O)[C@H]1O	–	6.19% (inactive)
CC(C)n1cc(-c2ccc3c(c2)N(C)CC3)c2c(NS(=O)(=O)c3ccn(C)n3)ccnc21	–	9.47% (inactive)
CC1c2cccc(O)c2C(O)=C2C(=O)C3(O)C(O)=C(C(N)=O)C(=O)C(N(C)C)C3C(O)C21 (stereo not drawn)	–	8.67% (inactive)
S=c1[nH]c2ccccc2s1	–	3% (inactive)
